Reference: PubChem BioAssay (NCI)
About 79,000 compounds went through this panel and 15% of them were active in at least one assay; those are over-represented in the sample as a whole. Activity calls are given as the source filed them. No stated cut-off is given here; in the data, active means growth inhibition above about 70%; inactive means the rest.

Experiment: NCI Yeast Anticancer Drug Screen. Data for the cln2 rad14 strain (AID 165);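 further: 0% = growth equal to vehicle treated cultures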
Settings: S. cerevisiae cln2 rad14 strain, at 50.0 µM, active compounds read high
Method in brief: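 Compounds are applied to the cln2 rad14 yeast strain, and growth is then compared with that of vehicle-treated cultures to give inhibition.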

| SMILES | growth inhibition |
| --- | --- |
| COc1ccc2c(ccc[n+]2C)c1 | 19.2% (inactive) |
| NC(=O)c1cc2c3ccccc3ccn2c1-c1ccccc1 | 62.6% (inactive) |
| O=C(CC(CC(=O)c1ccccc1)c1ccccn1)c1ccccc1 | -33% (inactive) |
| Cn1c(=O)[nH]c2ccccc2c1=O | 0.7% (inactive) |
| C=COC(=O)C(C)(C)C | 21.4% (inactive) |
| CN1CCN(C(=S)S)CC1 | 2.15% (inactive) |
| CC(=O)c1cccs1 | -20.1% (inactive) |
| C/C(=N\Nc1ccc([N+](=O)[O-])cc1[N+](=O)[O-])c1ccc(Br)cc1 | -12.8% (inactive) |
| CCC12OC(COc3ccccc3)CN1CCN2c1ccccc1 (centres undefined) | 3.15% (inactive) |
| CC1(C)OC(=O)CC1=O | 3.65% (inactive) |
| CCOC(=O)c1ccc(NC(=O)Nc2nccs2)cc1 | 11.2% (inactive) |
| NC(=O)N1CCOCC1 | -27.4% (inactive) |
| C[n+]1c(/C=C\C=C\N2CCCCC2)sc2ccccc21 | 2.45% (inactive) |
| NC(CCl)=NCC12CC3CC(CC(C3)C1)C2 | 14.8% (inactive) |
| C=C(OC(C)=O)c1ccccc1 | -7.25% (inactive) |
| CCC(=O)C1C(=O)c2ccccc2C1=O | -13.8% (inactive) |
| COc1ccc(/C=N/NC(=O)COCC(=O)N/N=C/c2ccc(OC)cc2)cc1 | 2.5% (inactive) |
| CC(c1ccccc1)N(C)C (centres undefined) | 7.6% (inactive) |
| NC(=S)c1c(N)n(C2OC(CO)C(O)C2O)c2ncnc(N)c12 (centres undefined) | -3.15% (inactive) |

| SMILES | growth inhibition |
| --- | --- |
| C1CCc2onc(-c3noc4c3CCCCC4)c2CC1 | -1.1% (inactive) |
| COC(=O)c1ccccc1C(=O)c1c(C)cc(C)cc1C | -64% (inactive) |
| CN1C(=O)NC(c2ccc(Cl)cc2)(c2ccc(Cl)cc2)C1=O | -11.9% (inactive) |
| CCCOCc1cn[nH]n1 | -8.85% (inactive) |
| NS(=O)(=O)c1cc(=O)[nH]c(=O)[nH]1 | -4% (inactive) |
| O=C(O)C1CSC(c2ccccc2)N1 (centres undefined) | 3% (inactive) |
| C=CCC(OC(C)=O)c1ccc(OC)c(OC)c1 (centres undefined) | -13.9% (inactive) |
| COc1cc(N)c2ncccc2c1Cl | -0.05% (inactive) |
| CC(=O)Oc1c(Cl)cccc1-c1ccccc1 | 5.4% (inactive) |
| CC(C)C(C)(C)C(=O)C(C)(C)C(C)(C)C | -35.5% (inactive) |
| c1ccc2c(NCCCN3CCN(CCCNc4c5ccccc5nc5ccccc45)CC3)c3ccccc3nc2c1 | -0.25% (inactive) |
| O=S(=O)(O)c1ccc(O)c(C2CCCCC2)c1 | -23.2% (inactive) |
| Cc1ccc2nc(-c3ccc(N=Cc4ccccc4O)cc3)sc2c1 | -6% (inactive) |
| CCCCCCCCCCCCCC/C=C\C(CC(=O)O)C(=O)O (centres undefined) | -32.6% (inactive) |
| OCCc1ccc(Cl)cc1 | 15.3% (inactive) |
| CCOC(C=O)OCC | -9% (inactive) |
| Cc1ccc2nc(N)nnc2c1 | 20.8% (inactive) |
| O=[n+]1ccn([O-])c2ccccc21 | -52.2% (inactive) |

Experiment: NCI Yeast Anticancer Drug Screen. Data for the bub3 strain (AID 167)
Settings: S. cerevisiae bub3 mutant strain, at 50.0 µM, active compounds read high
Method in brief: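 Compounds were applied to a genetically altered yeast strain carrying a cell-cycle control defect. Growth inhibition was scored against vehicle-treated controls.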

| SMILES | growth inhibition |
| --- | --- |
| COc1ccc2c(ccc[n+]2C)c1 | -15.7% (inactive) |
| NC(=O)c1cc2c3ccccc3ccn2c1-c1ccccc1 | 64% (inactive) |
| O=C(CC(CC(=O)c1ccccc1)c1ccccn1)c1ccccc1 | 4.65% (inactive) |
| Cn1c(=O)[nH]c2ccccc2c1=O | 6.85% (inactive) |
| C=COC(=O)C(C)(C)C | -0.45% (inactive) |
| CN1CCN(C(=S)S)CC1 | 3.5% (inactive) |
| CC(=O)c1cccs1 | -3.35% (inactive) |
| C/C(=N\Nc1ccc([N+](=O)[O-])cc1[N+](=O)[O-])c1ccc(Br)cc1 | 8.7% (inactive) |
| CCC12OC(COc3ccccc3)CN1CCN2c1ccccc1 (centres undefined) | -15.1% (inactive) |
| CC1(C)OC(=O)CC1=O | 1.8% (inactive) |
| CCOC(=O)c1ccc(NC(=O)Nc2nccs2)cc1 | -12.4% (inactive) |
| NC(=O)N1CCOCC1 | -14.3% (inactive) |
| C[n+]1c(/C=C\C=C\N2CCCCC2)sc2ccccc21 | 31.6% (inactive) |
| NC(CCl)=NCC12CC3CC(CC(C3)C1)C2 | 54% (inactive) |
| C=C(OC(C)=O)c1ccccc1 | 28.3% (inactive) |
| CCC(=O)C1C(=O)c2ccccc2C1=O | 6.1% (inactive) |
| COc1ccc(/C=N/NC(=O)COCC(=O)N/N=C/c2ccc(OC)cc2)cc1 | -33% (inactive) |
| CC(c1ccccc1)N(C)C (centres undefined) | 5.9% (inactive) |
| NC(=S)c1c(N)n(C2OC(CO)C(O)C2O)c2ncnc(N)c12 (centres undefined) | -5.5% (inactive) |

| SMILES | growth inhibition |
| --- | --- |
| C1CCc2onc(-c3noc4c3CCCCC4)c2CC1 | -21.4% (inactive) |
| COC(=O)c1ccccc1C(=O)c1c(C)cc(C)cc1C | 46.9% (inactive) |
| CN1C(=O)NC(c2ccc(Cl)cc2)(c2ccc(Cl)cc2)C1=O | -8% (inactive) |
| CCCOCc1cn[nH]n1 | -8.95% (inactive) |
| NS(=O)(=O)c1cc(=O)[nH]c(=O)[nH]1 | -1.95% (inactive) |
| O=C(O)C1CSC(c2ccccc2)N1 (centres undefined) | -5.55% (inactive) |
| C=CCC(OC(C)=O)c1ccc(OC)c(OC)c1 (centres undefined) | 8.7% (inactive) |
| COc1cc(N)c2ncccc2c1Cl | -7.3% (inactive) |
| CC(=O)Oc1c(Cl)cccc1-c1ccccc1 | 7.5% (inactive) |
| CC(C)C(C)(C)C(=O)C(C)(C)C(C)(C)C | 2.6% (inactive) |
| c1ccc2c(NCCCN3CCN(CCCNc4c5ccccc5nc5ccccc45)CC3)c3ccccc3nc2c1 | 22.2% (inactive) |
| O=S(=O)(O)c1ccc(O)c(C2CCCCC2)c1 | -12.2% (inactive) |
| Cc1ccc2nc(-c3ccc(N=Cc4ccccc4O)cc3)sc2c1 | 27.9% (inactive) |
| CCCCCCCCCCCCCC/C=C\C(CC(=O)O)C(=O)O (centres undefined) | -28.4% (inactive) |
| OCCc1ccc(Cl)cc1 | -1.3% (inactive) |
| CCOC(C=O)OCC | -4.3% (inactive) |
| Cc1ccc2nc(N)nnc2c1 | -17.1% (inactive) |
| O=[n+]1ccn([O-])c2ccccc21 | -8.1% (inactive) |
